Source: PubChem BioAssay
DAGLB inhibitor: diacylglycerol lipase beta (human) inhibition. HEK293T DAGLB membrane lysate, EnzChek fluorogenic substrate. inhibition, % at 5.17 µM. hit rate 0.059% among 340,000; in the data active means inhibition above about 34%;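 further: 0% = enzyme with vehicle and 100% = wells lacking enzyme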
PLC-gamma1 inh: PLC-gamma1 (human) inhibition, primary screen. inhibition, % at 12.2 µM. P19174. purified PLC-gamma1, fluorogenic substrate, fluorescence. hit rate 0.84% among 370,000; in the data active means inhibition above about 9.5%
Target sequence (P19174 whole entry, looked up): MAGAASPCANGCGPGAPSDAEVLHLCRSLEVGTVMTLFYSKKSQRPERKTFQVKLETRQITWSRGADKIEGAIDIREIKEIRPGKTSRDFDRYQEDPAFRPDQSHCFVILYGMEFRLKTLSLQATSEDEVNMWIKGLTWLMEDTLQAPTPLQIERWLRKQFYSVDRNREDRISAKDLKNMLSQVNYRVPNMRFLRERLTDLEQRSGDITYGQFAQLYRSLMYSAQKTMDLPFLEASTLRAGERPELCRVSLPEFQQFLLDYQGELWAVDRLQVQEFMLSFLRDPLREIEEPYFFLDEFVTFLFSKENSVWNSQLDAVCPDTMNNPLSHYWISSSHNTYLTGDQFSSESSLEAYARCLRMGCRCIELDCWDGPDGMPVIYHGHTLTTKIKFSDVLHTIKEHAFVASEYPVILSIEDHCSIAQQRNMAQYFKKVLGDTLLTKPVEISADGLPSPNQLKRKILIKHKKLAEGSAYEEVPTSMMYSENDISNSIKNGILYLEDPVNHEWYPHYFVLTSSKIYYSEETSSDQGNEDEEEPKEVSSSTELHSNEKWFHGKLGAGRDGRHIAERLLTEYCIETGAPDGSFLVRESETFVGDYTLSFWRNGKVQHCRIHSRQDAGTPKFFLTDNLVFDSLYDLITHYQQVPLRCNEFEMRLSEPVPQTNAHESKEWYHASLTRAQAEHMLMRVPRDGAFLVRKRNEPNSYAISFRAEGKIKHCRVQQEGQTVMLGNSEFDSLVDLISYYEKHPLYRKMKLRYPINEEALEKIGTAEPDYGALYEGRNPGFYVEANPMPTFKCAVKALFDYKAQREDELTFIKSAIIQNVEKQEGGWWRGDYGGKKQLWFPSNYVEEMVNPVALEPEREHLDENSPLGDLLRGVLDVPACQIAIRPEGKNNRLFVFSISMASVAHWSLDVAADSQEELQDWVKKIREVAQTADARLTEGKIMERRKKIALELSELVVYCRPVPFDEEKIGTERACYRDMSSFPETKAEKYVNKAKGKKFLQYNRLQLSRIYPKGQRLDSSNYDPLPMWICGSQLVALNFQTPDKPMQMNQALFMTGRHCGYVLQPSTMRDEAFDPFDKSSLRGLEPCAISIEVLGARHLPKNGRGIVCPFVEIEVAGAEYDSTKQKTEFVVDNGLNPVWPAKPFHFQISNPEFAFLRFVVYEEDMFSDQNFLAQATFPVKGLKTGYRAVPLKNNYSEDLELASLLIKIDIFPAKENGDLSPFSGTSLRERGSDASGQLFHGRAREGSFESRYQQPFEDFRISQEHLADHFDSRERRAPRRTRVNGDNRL
HGIII-sPLA2 inh: Blocks human group III sPLA2 activity; hit rate 0.56% among 370,000; QFRET BODIPY PC-A2 liposome hydrolysis, fluorescence; AID 743126; Q9NZ20; inhibition, % at 12.2 µM;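 active means inhibition above mean plus 3 SD of compounds lying within the high and low control bounds, cut at about 19% in these data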;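 further: 0% = median of test compound wells and 100% = no enzyme DMSO wells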
PLC-beta3 inh: inhibitors of human phospholipase C beta3; inhibition, % at 12.2 µM; hit rate 0.18% among 370,000; Purified PLC-beta3, fluorogenic substrate, fluorescence; AID 720704;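 further: 0% = median of compound wells on plate and 100% = full blocker control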
PLCgamma1 ctr: PLC-gamma1 inhibition, counter-screen for PLC-beta3 hits; shares compounds with PLC-gamma1 inh; purified PLC-gamma1, fluorogenic substrate, fluorescence; inhibition, % at 12.3 µM; hit rate 3.1% among 3,300; in the data active means inhibition above about 9.5%
PLCbeta3 conf: confirmation of human PLC-beta3 inhibitors | AID 743261 | purified PLC-beta3, fluorogenic substrate fluorescence | shares compounds with PLC-gamma1 inh | inhibition, % at 12.3 µM | hit rate 1% among 3,300
The depositor's hits bear a star; nt = not tested or not shown. Sampled rows, rich in hits. Any-hit rate of the full collection: about 1.5%. Unless noted, no stated cut-off is given here; in the data, active means inhibition above about 11%; inactive means the rest.

SMILES	DAGLB inhibitor	PLC-gamma1 inh	HGIII-sPLA2 inh	PLC-beta3 inh	PLCgamma1 ctr	PLCbeta3 conf
CC(C)CCNC(=O)NC(=O)COC(=O)CCN=C1NS(=O)(=O)c2ccccc21	-0.3	11.0*	2.5	-1.7	-7.7	-1.3
COc1ccc(C(=O)OCC(=O)N2CCOCC2)cc1S(=O)(=O)N1CCOCC1	-0.2	-0.5	3.8	-4.2	nt	nt
CC(C)(C)c1ccc(C(=O)NNC(=S)NC(=O)c2cccnc2)cc1	2.3	-2.3	10.7	-1.5	nt	nt
O=c1oc2ccccc2c(O)c1C=NCc1ccccn1	0.8	12.4*	-6.8	9.0	0.6	0.6
C[C@@H]1CCCN1c1ccc2c(c1)O[C@H]1CCN(C1)S2(=O)=O	nt	-1.6	13.2	-2.8	nt	nt
Cc1ccc(-c2c[n+](CC(=O)Nc3nc(-c4ccccc4)cs3)c3n2CCC3)cc1	4.4	12.3*	-18.8	11.0*	3.9	3.5
COc1ccc2c(c1)OC[C@H]1[C@H]2N2C(=O)c3cc(Cl)ccc3NC(=O)[C@@]2(C)[C@H]1c1ccccc1	-2.1	nt	nt	nt	nt	nt
COC(=O)[C@]12C[C@H](CC(=O)NCc3ccc(OC)c(OC)c3)C(=O)N(Cc3cccc4ccccc34)C1=C[C@H](C(C)C)O[C@@H]2C1CC1	nt	-0.6	-2.0	2.0	nt	nt
COC(=O)[C@]12C[C@H](CC(=O)NCCCCc3ccccc3)C(=O)N(CCC3=CCCCC3)C1=C[C@H](C(C)C)O[C@@H]2C1CC1	nt	3.4	-10.9	3.2	nt	nt
Cc1ccc2[nH]c(-c3cccc(F)c3)cc(=O)c2c1	-5.8	-13.9	-5.4	-20.8	nt	nt
CN(CCO)C1CN(Cc2cn(Cc3ccccc3C(F)(F)F)nn2)S(=O)(=O)C1 (stereo not drawn)	nt	7.4	18.5	-2.7	nt	nt
CC(C)CN1C(=O)[C@]2(CC(=O)N(C)C2c2ccccc2)c2cc(-n3cc(CCCC#N)nn3)ccc21 (stereo partly drawn)	nt	-0.3	7.6	0.5	nt	nt
CC(C)COC(=O)c1ccc(NC(=O)C2C3CCC(C3)C2C(=O)O)cc1 (stereo not drawn)	-2.8	0.0	-0.3	-0.7	nt	nt
COc1ccc(NC(=O)c2cc(-c3ccc(C)cc3)on2)cc1OC	-4.3	0.1	-2.7	-5.2	nt	nt
O=C(NNC(=S)NCc1ccccc1)c1ccc(Br)cc1	-4.7	0.1	2.8	-4.3	nt	nt
Nc1ncnc2c1ncn2C1OC(COP(=O)(O)O)C(O)C1O (stereo not drawn)	2.8	40.8*	4.7	1.4	55.0*	1.1
CC(C)(C)OC(=O)N[C@H](C(=O)OC(C)(C)C)c1ccc2c(c1)OCO2	-7.0	10.2*	5.5	3.9	3.1	-2.9
CCn1c(=O)c2c(nc3n2CCCN3CCc2ccc(OC)c(OC)c2)n(C)c1=O	2.1	1.5	6.0	-3.4	nt	nt
COC(=O)[C@]12C[C@H](CC(=O)NCc3ccc(C)o3)C(=O)N(Cc3ccc(Cl)cc3Cl)C1=C[C@H](COCc1ccccc1)O[C@@H]2C	nt	-4.1	-19.1	0.8	nt	nt
CC(C)(N[C@@H](Cc1c[nH]c2ccccc12)C(=O)NCC(c1ccccc1)c1ccccc1)C(=O)NC1CCCCC1	nt	2.1	-97.4	1.8	nt	nt
Cc1cc(Cl)c(OCCCN2CCCCC2)c(Br)c1	-0.3	10.0*	2.2	6.2	-5.3	0.2
CCOC(=O)[C@]12CCCC3=C1N(CCC3)C(=O)[C@@H](CC(=O)NCc1ccc(OC)c(OC)c1)C2	nt	1.9	5.6	4.3	nt	nt
COc1ccccc1CC(NC(C)=O)C(=O)NC1CCN(C(=O)Nc2cccc(F)c2)CC1 (stereo not drawn)	1.0	-0.6	2.4	2.8	nt	nt
COc1ccc(-c2nnc(SCC(=O)Nc3ccc(S(=O)(=O)Nc4nccs4)cc3)n2-c2ccc(OC)cc2)cc1	nt	0.9	-28.5	2.5	nt	nt
Cc1onc(-c2ccccc2)c1C(=O)NC(=S)NNC(=O)c1cccnc1	-0.3	10.5*	2.8	4.7	-2.2	-0.9
SMILES	DAGLB inhibitor	PLC-gamma1 inh	HGIII-sPLA2 inh	PLC-beta3 inh	PLCgamma1 ctr	PLCbeta3 conf
COC(=O)[C@]12C[C@H](CC(=O)NCCCCc3ccccc3)C(=O)N(Cc3cccc4ccccc34)C1=C[C@H](C(C)C)O[C@@H]2C1CC1	nt	12.7*	-11.3	2.1	-0.8	-5.9
Cc1ccc(NC(=O)CN(C)C(=O)c2ccc(S(=O)(=O)N(C)c3ccccc3)cc2)cc1	2.0	10.7*	2.2	-2.3	-2.4	0.1
Cc1ccc(S(=O)(=O)NC(C)(C)CSc2nncn2N)cc1	-0.1	11.0*	-10.3	2.8	0.3	1.9
O=C(/C=C/c1ccccc1)NC(=S)NNC(=O)c1cccnc1	-1.0	-11.0	9.0	-10.6	nt	nt
CCCC(C)C(=O)Nc1ccc2c(c1)OCCO2 (stereo not drawn)	-3.8	1.2	18.5	2.9	nt	nt
Cc1ccc(N2CC(C(=O)N/N=C/c3sccc3C)CC2=O)cc1 (stereo not drawn)	0.8	0.0	0.2	-1.5	nt	nt
COc1cccc(CNC(=O)C2CCN(Cc3cnn(-c4ccccc4)c3-n3cccc3)CC2)c1	-2.4	9.7*	-17.1	4.7	1.7	-0.8
O=C(Cc1ccccc1)Nn1c(-c2ccccc2)nc2ccccc2c1=O	-3.8	-0.2	14.7	4.6	nt	nt
O=C(COc1ccccc1)N=C1SC2CS(=O)(=O)CC2N1c1ccc(F)cc1F (stereo not drawn)	3.3	10.1*	1.6	-2.2	0.8	-4.5
COC(=O)Cc1ccc(NC(=S)NNC(=O)c2ccccc2Br)cc1	1.5	1.4	13.4	2.7	nt	nt
CCC[C@H]1[C@@H](NC(=O)c2cccc(Cl)c2)CC[C@@]23CCCN2C(=O)CCC[C@@H]13	nt	-1.5	-5.2	3.5	nt	nt
COc1ccc(CNCCC(c2ccc(F)cc2)c2ccc(OC(C)C)cc2)cc1OC (stereo not drawn)	-1.5	10.6*	-9.8	-2.1	-4.2	2.0
O=C(NCc1ccccc1)C1COc2ccccc2O1 (stereo not drawn)	-0.2	9.8*	7.7	10.3	-7.5	-0.3
CC(C)(C)C(=O)Cn1c[n+](N)cn1	-3.7	10.2*	-1.2	3.1	-4.7	-0.9
CCCCC(O)(CCCC)C(=O)NN(C(=O)OCC)c1ccccc1	0.0	-0.7	10.1	0.5	nt	nt
Cc1cccc(CS(=O)(=O)Cc2ccc(C(=O)O)o2)c1	0.9	10.6*	14.6	2.5	-6.1	0.2
COc1cccc(NC(=O)n2ccc3ccc(-c4ccc5ccn(C(=O)Nc6cccc(OC)c6)c5c4)cc32)c1	nt	-67.2	12.4	-105.2	nt	nt
COC(=O)c1c(C)[nH]c(C(C)=O)c1C	-3.9	10.8*	8.8	0.0	6.8	3.5
CCCCCC(=O)Nc1cc(N(C)C)nc2ccccc12	-3.6	-27.8	-2.4	-39.9	nt	nt
COc1ccc(CCNC(=O)C2CC(=O)N(C3CCCCC3)C2)cc1OC (stereo not drawn)	-0.6	11.2*	-6.0	-2.0	-0.6	0.3
O=C1CC(c2ccccc2)Sc2ccccc2N1 (stereo not drawn)	0.0	10.2*	0.1	0.1	-8.1	-5.4
Cc1ccc([N+](=O)[O-])cc1N	-1.3	1.4	4.8	4.8	nt	nt
COC(=O)[C@]12CCCCC=C1N(Cc1ccc(OC)cc1)C(=O)[C@@H]2CC(=O)NCCC(C)C	nt	1.3	-10.8	-0.2	nt	nt
O=C(/C=C/Nc1ccc(F)cc1F)c1ccc(Br)cc1	nt	12.0*	-4.7	1.2	-67.4	-59.8
